From PubChem BioAssay AID602229 (The Scripps Research Institute Molecular Screening Center, 2012) come the findings set out here.

Each structure is given as a SMILES string. Out of some 360,000 compounds screened, about 1,300 (0.36%) were called active. The sample holds actives, similar compounds and a random draw of the others, so the mix is not that of the screen. Values without a mark were called inactive.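 Rule for the calls: active = inhibition above the mean of all tested compounds plus 3 SD (cut at about 70% in these data); inactive = the rest.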

Photoreceptor-specific nuclear receptor (Homo sapiens), sequence (Q9Y5X4 whole entry, looked up, the tested form may be a part): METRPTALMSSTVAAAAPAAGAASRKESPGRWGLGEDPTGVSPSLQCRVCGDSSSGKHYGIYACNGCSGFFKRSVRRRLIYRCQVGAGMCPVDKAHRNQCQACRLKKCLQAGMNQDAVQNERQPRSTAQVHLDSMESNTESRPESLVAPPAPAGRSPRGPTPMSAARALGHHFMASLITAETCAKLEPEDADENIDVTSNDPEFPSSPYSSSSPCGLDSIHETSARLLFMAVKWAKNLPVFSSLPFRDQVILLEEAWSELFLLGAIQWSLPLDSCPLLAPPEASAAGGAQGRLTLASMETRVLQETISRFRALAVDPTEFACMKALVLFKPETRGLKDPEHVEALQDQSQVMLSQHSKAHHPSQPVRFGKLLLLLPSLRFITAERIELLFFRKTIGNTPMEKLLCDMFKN

The assay concerns the target Photoreceptor-specific nuclear receptor (Homo sapiens) (UniProt Q9Y5X4). As to the kind of experiment: NR2E3 agonists in two-hybrid cells, primary screen, cell-based, luminescence, CHO-S, Gal4-NCOR/VP16-NR2E3 (AID 602229).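 Note: 0% = DMSO with NR2E3 transfected cells and 100% = cells lacking NR2E3 construct; higher means lower luciferase signal from less NR2E3 corepressor binding.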 The note with it: luciferase, at 3.98 µM, active compounds read high.
On to `COc1ccc(S(=O)(=O)Nc2cccnc2)c(Cl)c1Cl`, for which the inhibition of corepressor binding was -20.2%. For the compound `COc1ccc(C(=O)NC2CCCc3c2cnn3-c2cccc(C)c2C)c(OC)n1` (centres undefined), the inhibition of corepressor binding was 91.3% (active). Turning to `COc1cccc(NS(=O)(=O)c2ccc(-c3coc(C)n3)cc2)c1`, the inhibition of corepressor binding is 50.6%. The figure for `C=CCC1(CC=C)CCCN1C(=O)c1cc(COc2ccc(-n3cncn3)cc2)on1` is 106% (active); for `O=C(NCc1ccccc1)C(=O)NCC1OCCN1S(=O)(=O)c1ccc(Br)cc1` (centres undefined) it is 10.3%; for `CC(C)(C)C(=O)COC(=O)c1cc(S(=O)(=O)N2CCCCC2)ccc1N1CCOCC1` it is -9.47%.

Take `Cc1ccc(N(CCC(=O)O)S(=O)(=O)c2cccc(C(F)(F)F)c2)cc1`: the inhibition of corepressor binding was 4.8%.

In the case of `COc1ccc(Nc2ncnc3ccc(Br)cc23)c(OC)c1`, the inhibition of corepressor binding is 85.3% (active).

For the compound `O=C(CC(NCCN1CCOCC1)C(=O)O)Nc1cccc(Cl)c1` (centres undefined), the inhibition of corepressor binding was 5.57%.

Consider `COc1cccc(CNS(=O)(=O)c2ccc3c(c2)CC(C)N3C(=O)C2CCC2)c1` (centres undefined), for which the inhibition of corepressor binding is 87.5% (active). As to `O=C(Nn1cnc2ccccc2c1=O)c1ccc([N+](=O)[O-])cc1Cl`, the inhibition of corepressor binding is -16.8%. Next, `O=C(Nc1nnc(-c2ccccc2)o1)c1cc(-c2cccs2)nc2ccccc12`: 88.7% (active); `COc1ccc2nc(-c3ccccn3)ccc2c1`: -147%. For the compound `CCN(CC)C(=O)CSc1nnc(CNc2ccc(F)cc2)n1Cc1ccco1`, the inhibition of corepressor binding is -4.24%. With `CCOCc1c(C(=O)N2CCN(Cc3ccc(Br)s3)CC2)oc2ccccc12`, the inhibition of corepressor binding is -14.4%. As for `CC1=C(C(=O)Nc2ccccc2)C(c2cccs2)C(C#N)=C(SCC#N)N1` (centres undefined), the inhibition of corepressor binding is -12.8%. The figure for `Cc1[nH]n(-c2cccc(Cl)c2)c(=O)c1-c1ccc(Cl)cc1` is 85% (active).

`O=C1C=C(c2cccc(Cl)c2)C[C@@H](c2ccc(F)cc2)C1`: the inhibition of corepressor binding is -24.8%. Next, `Fc1cccc(CSc2nnc3ccc(-c4ccncc4)nn23)c1`: 6.42%; `O=C(NCc1ccc(F)cc1F)[C@@H]1CCCN1C(=O)[C@@H]1CCCN1C(=O)c1cccc(Cl)c1`: 4.78%. Consider `CCOc1ccccc1N1CCN(C(=O)c2ccc3[nH]c(C)c(C)c3c2)CC1`, for which the inhibition of corepressor binding was -57.3%. With `OC(c1ccc(Cl)cc1)c1ncc(-c2ccc(Cl)cc2)[nH]1` (centres undefined), the inhibition of corepressor binding was 71.4% (active). In the case of `Oc1ccc(Br)cc1/C=N/Nc1ccccn1`, the inhibition of corepressor binding was 87.1% (active). As to `COC(=O)c1scc(C)c1NC(=O)CSc1ccc(Cl)cc1`, the inhibition of corepressor binding is 2.57%.

In the case of `COc1ccc(F)cc1S(=O)(=O)N1CCCCC1`, the inhibition of corepressor binding is 4.16%.

In the case of `OC(c1ccc(F)cc1)c1ncc(-c2cccc(C(F)(F)F)c2)[nH]1` (centres undefined), the inhibition of corepressor binding is 30.1%. Next, `Cc1csc(NC(=O)CSc2ccc(-c3ccc(F)cc3)nn2)n1`: 11.9%; `CC(/C=C/c1ccco1)=N/NC(=O)C1COc2ccccc2O1` (centres undefined): -22.3%.

`Cc1nc2c(-c3ccccc3)c(C)[nH]n2c(=O)c1Cl`: the inhibition of corepressor binding is 9.97%. Turning to `Cn1c(=O)oc2cc(S(=O)(=O)N3CCC(C(=O)Nc4ccc(OC(F)(F)F)cc4)CC3)ccc21`, the inhibition of corepressor binding is -16.6%. For the compound `COC(=O)c1sccc1NS(=O)(=O)c1ccc(F)cc1F`, the inhibition of corepressor binding is -9.53%. Take `COc1cc(C(=O)NCc2nnc(SCC(=O)Nc3nc4ccc(C)cc4s3)o2)cc(OC)c1OC`: the inhibition of corepressor binding was -10.1%. The figure for `Cc1ccc(NS(=O)(=O)c2ccc(-c3coc(C)n3)cc2)c(C)c1` is 73.5% (active); for `O=C(Nc1ccc(Br)cc1)c1cc(S(=O)(=O)Nc2ccccn2)ccc1Cl` it is 0.47%. With `COC(=O)c1ccccc1NC(=O)C1CCN(S(=O)(=O)c2cc(OC)ccc2OC)CC1`, the inhibition of corepressor binding is -0.68%. Take `O=S(=O)(c1ccc(F)cc1)N1CCN=C1SCc1cccc(F)c1`: the inhibition of corepressor binding was 3.65%. Take `COc1ccc(NC(=O)C2=NNC(=O)CC2)cc1S(=O)(=O)N1CCCCC1`: the inhibition of corepressor binding is -7.29%. On to `O=C(/C=C/c1ccc([N+](=O)[O-])o1)NNC(=O)c1ccc(F)cc1`, for which the inhibition of corepressor binding was 101% (active). For `Cc1ccc(C)c(NC(=O)CN(C)C(=O)c2ccc3ncsc3c2)c1`, the inhibition of corepressor binding was -19.7%.

For `CCOc1ccc(-c2noc(CCC(=O)NC3CCCC3)n2)cc1OC`, the inhibition of corepressor binding was 4.53%. On to `CN(CC(=O)Nc1cccc(F)c1)C(=O)C1=COCCO1`, for which the inhibition of corepressor binding is -5.12%. Turning to `COCCCn1cc(CN2CC(N(C)C)CS2(=O)=O)nn1` (centres undefined), the inhibition of corepressor binding is 20.1%. Turning to `NC(=S)c1ccc(C(N)=S)o1`, the inhibition of corepressor binding was -5.1%. As for `O=C(NNS(=O)(=O)Cc1ccccc1)c1ccc([N+](=O)[O-])cc1`, the inhibition of corepressor binding was 0.72%. `O=C(Nn1cnnc1)c1cc(Cl)ccc1Cl`: the inhibition of corepressor binding is -4.56%. Turning to `C[C@H](CO)N1C[C@H](C)[C@H](CN(C)CC2CC2)Oc2ccc(NC(=O)CCN3CCOCC3)cc2C1=O`, the inhibition of corepressor binding was -4.02%. Next, `COc1ccc(C(C(=O)NCC2CCCO2)N(C(=O)Cn2nnc3ccccc32)c2ccc(NC(C)=O)cc2)cc1OC` (centres undefined): -35.2%; `CCCOc1ccc(CN(CCO)CCO)cc1C(=O)OC`: 5.92%; `Cc1nc(-c2ccc(F)cc2)c(CC(=O)Nc2cc(S(=O)(=O)N3CCCCC3)ccc2C)s1`: 82.8% (active). The figure for `Cc1ccc(NC(=O)C(C)OC(=O)Cc2c[nH]c3ccccc23)cc1S(=O)(=O)N1CCOCC1` (centres undefined) is 20.8%; for `Cn1cc(CN2CCCCC2c2ccccn2)c(-c2ccc3c(c2)OCCO3)n1` (centres undefined) it is -4.51%. Next, `Cc1cc(C)c(S(=O)(=O)c2cc(F)ccc2C)c(=O)[nH]1`: -8.41%. For the compound `COc1cc(CCC(=O)Nc2ccncc2Cl)cc(OC)c1OC`, the inhibition of corepressor binding was -4.52%. As for `O=C(CCn1c(=O)oc2ccccc21)Nc1ccon1`, the inhibition of corepressor binding is -8.66%. Next, `O=C(c1cc(COc2c(F)cccc2F)on1)N1CCSCC1`: -9.64%; `COc1ccc(CCNC(=O)CC2SC(=Nc3cc(C)cc(C)c3)NC2=O)cc1OC` (centres undefined): -33.4%. Regarding `Cc1ccc(CN(N=Nc2nonc2N)c2nonc2N)c(C)c1`, the inhibition of corepressor binding was -19.7%. `O=C(NCc1ccccc1)c1cccc(NC(=O)C2CCCCC2)c1`: the inhibition of corepressor binding is -12.6%. For `COc1ccc(OC)c(NC(=O)CN(C)CCOc2ccc(Br)cc2)c1`, the inhibition of corepressor binding is 7.2%.
